Several values for one entry are separate records, joined by “and”; a condition that tells them apart may be missing. Identical values can stand only once. Some structures have more than one record in an assay (separate samples or runs), and their calls can disagree. Activity calls are given as the source filed them. Rule for the calls: active = hit-call score of the fitted dose curve at least 0.9, where 1 is the maximum; inactive = score below 0.9.
Each compound was assayed on UDP glucuronosyltransferase (UGT1A6), UGT1A6 (gene 54578) (assay: LTEA_HepaRG_UGT1A6: Life Technologies and Expression Analysis (LTEA) Assay for UDP glucuronosyltransferase (UGT1A6) using HepaRG (AID 2283539)). Conditions: mRNA level, 48 h; actives raise or lower the signal.
In short: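 Endpoint is UGT1A6 transcript induction or loss in a human liver cell line, quantified by TaqMan qRT-PCR 48 h after dosing. Concentrations ran from 100 uM downward in half-log steps in 0.5% DMSO; activity was fitted in both directions versus vehicle.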

| SMILES | outcome | AC50 |
| --- | --- | --- |
| CCN(CC)C(=O)SCc1ccc(Cl)cc1 | inactive |  |
| O=[N+]([O-])/N=C1\NCCN1Cc1ccc(Cl)nc1 | inactive |  |
| COP(=S)(OC)Oc1ccc(SC)c(C)c1 | inactive |  |
| CCC(C)(C)C(=O)OC1=C(c2ccc(Cl)cc2Cl)C(=O)OC12CCCCC2 | inactive |  |
| CC(C)OC(=O)Nc1cccc(Cl)c1 | inactive |  |
| CCC(C)Nc1c([N+](=O)[O-])cc(C(C)(C)C)cc1[N+](=O)[O-] (centres undefined) | inactive |  |
| Oc1cc(Cl)ccc1Oc1ccc(Cl)cc1Cl | inactive | 51 µM (active) |
| CNC(=O)Oc1cccc(N=CN(C)C)c1 | inactive |  |
| O=S(=O)(O)C(F)(F)C(F)(F)C(F)(F)C(F)(F)C(F)(F)C(F)(F)C(F)(F)C(F)(F)F | inactive | 89.2 µM (active) and 47 µM (active) |
| CCc1ccc(C(=O)NN(C(=O)c2cc(C)cc(C)c2)C(C)(C)C)cc1 | inactive |  |
| O=C(O)C(F)(F)C(F)(F)C(F)(F)C(F)(F)C(F)(F)C(F)(F)C(F)(F)F | inactive |  |
| O=C1c2ccccc2C(=O)N1SC(Cl)(Cl)Cl | inactive |  |
| Oc1ccc(Cl)cc1Cc1ccccc1 | inactive | 81.1 µM (active) |
| COP(=O)(OC)OC=C(Cl)Cl | inactive |  |
| O=[N+]([O-])c1c(Cl)c(Cl)c(Cl)c(Cl)c1Cl | inactive |  |
| CNC(=O)Oc1ccccc1OC(C)C | inactive |  |
| CC(C)(C)C(O)C(Oc1ccc(Cl)cc1)n1cncn1 (centres undefined) | inactive | 0.381 µM (active) |
| CN1CSC(=S)N(C)C1 | inactive |  |
| OCCOc1ccccc1 | inactive |  |
| CC1(c2ccc(Oc3ccccc3)cc2)OC(=O)N(Nc2ccccc2)C1=O (centres undefined) |  | 50.2 µM (active) |

From PubChem BioAssay (EPA / NIEHS)
